Test [1] in a line: qHTS of pediatric cancer cell lines to identify multiple opportunities for drug repurposing: Confirmatory screen for LAN-5 cells (AID 1347113). Note: potency is the fitted concentration of half-maximal effect; nearly all actives have a fitted effect of over 65% in size. The method in brief: (§1)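 Cells (500-1,000/well) in growth media were settled 5 h at 37 degrees C, then given compounds for 48 h. Viability was read as CellTiter-Glo luminescence. Primary runs used MIPE at 11 points (0.78 nM-46 µM) and NPC at 8 points (0.59 nM-46 µM); follow-ups used 11 points.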
In general terms: qHTS replaces the single test concentration by a dilution series.

Test [2] can be described thus: qHTS of pediatric cancer cell lines to identify multiple opportunities for drug repurposing: Confirmatory screen for SJ-GBM2 cells (AID 1347116). Note: nearly all actives have a fitted effect of over 60% in size. Note: potency is the fitted concentration of half-maximal effect. In a few lines: (§2)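 Viability measured as metabolically active cells via CellTiter-Glo luminescence following 48 hours of compound exposure, 11-point dilutions in confirmatory testing. 500-1,000 cells/well plated 5 hours before dosing; controls were DMSO and 2.3 µM bortezomib.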

Test [3] can be described thus: qHTS of pediatric cancer cell lines to identify multiple opportunities for drug repurposing: Confirmatory screen for BT-37 cells (AID 1347117). Note: nearly all actives have a fitted effect of over 55% in size. Note: potency is the fitted concentration of half-maximal effect. In a few lines:
as §1

Test [4] is described as follows: qHTS of pediatric cancer cell lines to identify multiple opportunities for drug repurposing: Confirmatory screen for TC32 cells (AID 1347118).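 Note: cells exposed to compound for 48 h before the read; nearly all actives have a fitted effect of over 65% in size.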 Note: potency is the fitted concentration of half-maximal effect. The method in brief:
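qHTS, TC32, 48 h drug treatment, CellTiter-Glo luminescence as a proxy for metabolically active cells; primary top concentration 46 µM (MIPE 11-pt, NPC 8-pt); confirmatory 11-pt.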

The nature of test [5]: qHTS of pediatric cancer cell lines to identify multiple opportunities for drug repurposing: Confirmatory screen for Rh41 cells (AID 1347123).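 Note: potency is the fitted concentration of half-maximal effect; 48 h compound exposure; nearly all actives have a fitted effect of over 60% in size.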 The method in brief:
as §1

The nature of test [6]: qHTS of pediatric cancer cell lines to identify multiple opportunities for drug repurposing: Confirmatory screen for RD cells (AID 1347124).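 Note: cells exposed to compound for 48 h before viability readout; nearly all actives have a fitted effect of over 65% in size.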 Note: potency is the fitted concentration of half-maximal effect. The method in brief:
as §1

Test [7] can be described thus: qHTS of pediatric cancer cell lines to identify multiple opportunities for drug repurposing: Confirmatory screen for Rh18 cells (AID 1347125). Note: nearly all actives have a fitted effect of over 55% in size. Note: potency is the fitted concentration of half-maximal effect. In a few lines: as §1
Test [8] can be described thus: qHTS of pediatric cancer cell lines to identify multiple opportunities for drug repurposing: Confirmatory screen for Rh30 cells (AID 1347126). Note: nearly all actives have a fitted effect of over 55% in size. Note: potency is the fitted concentration of half-maximal effect. The method in brief: as §1
Test [9] can be described thus: qHTS of pediatric cancer cell lines to identify multiple opportunities for drug repurposing: Confirmatory screen for SK-N-SH cells (AID 1347129).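 Note: cells exposed to compound for 48 h before viability read; nearly all actives have a fitted effect of over 60% in size.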 Note: potency is the fitted concentration of half-maximal effect. In a few lines:
as §1

The subject of test [10] is Zika virus NS2B-NS3 protease. Description: Primary screen GU AMC qHTS for Zika virus inhibitors (AID 1347154). Note: nearly all actives have a fitted effect of over 70% in size. Note: potency is the fitted concentration of half-maximal effect. In a few lines: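 Unlinked Zika NS2B hydrophilic domain/NS3 protease domain noncovalent complex (25 nM final) in 10 mM Tris-HCl pH 8.0, 0.01% Tween 20, with AMC peptide substrate. Fluorescence (ex 340, em 450 nm) change over 15 min, room temperature; percent inhibition fitted to 4-parameter Hill equation.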

Test [11] in a line: qHTS of pediatric cancer cell lines to identify multiple opportunities for drug repurposing: Confirmatory screen for MG 63 (6-TG R) cells (AID 1347119). Note: nearly all actives have a fitted effect of over 55% in size. Note: potency is the fitted concentration of half-maximal effect. The method in brief: as §1
Test [12] is described as follows: qHTS of pediatric cancer cell lines to identify multiple opportunities for drug repurposing: Confirmatory screen for control Hh wild type fibroblast cells (AID 1347121). Note: nearly all actives have a fitted effect of over 70% in size. Note: potency is the fitted concentration of half-maximal effect. In a few lines: as §1
Test [13] in a line: qHTS of pediatric cancer cell lines to identify multiple opportunities for drug repurposing: Confirmatory screen for Saos-2 cells (AID 1347127). Note: nearly all actives have a fitted effect of over 60% in size. Note: potency is the fitted concentration of half-maximal effect. The method in brief:
as §1

Test [14] deals with Zika virus NS2B-NS3 protease (unlinked). Description: Optimization of GU AMC qHTS for Zika virus inhibitors: Unlinked NS2B-NS3 protease assay (AID 1347151). Note: nearly all actives have a fitted effect of over 80% in size. Note: potency is the fitted concentration of half-maximal effect. The method in brief: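 Noncovalent complex of NS2B hydrophilic domain and NS3 protease domain, 25 nM final, in 10 mM Tris-HCl pH 8.0, 0.01% Tween 20. AMC fluorescence change over 15 min at room temperature was fitted to a 4-parameter Hill equation.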

Test [15] is described as follows: qHTS of pediatric cancer cell lines to identify multiple opportunities for drug repurposing: Confirmatory screen for DAOY cells (AID 1347114). Note: nearly all actives have a fitted effect of over 65% in size. Note: potency is the fitted concentration of half-maximal effect. In a few lines:
as §2

Test [16] concerns the target N-terminal Xaa-Pro-Lys N-methyltransferase 1 (Homo sapiens) (UniProt Q9BV86). Description: qHTS Assay for Inhibitors of N-terminal methyltransferase 1 (NTMT1): LOPAC validation of the NTMT1 SAHH-coupled ThioGlo3 Assay (AID 1347143).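 Note: SAH from peptide methylation measured as thiol fluorescence via SAHH coupling and ThioGlo3; nearly all actives have a fitted effect of over 70% in size.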 In a few lines: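 In this qHTS pilot against the LOPAC set, 125nM NTMT1 met compounds tested at multiple concentrations, and fluorescence was normalized to background.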

Inconclusive results are not listed. The source made the active and inactive calls. Calls come from the whole dose curve; as a rule, active = well fitted curve in the direction sought with a large enough effect; inconclusive = small, poorly fitted or top-dose-only effect, or another doubt; inactive = no such curve, though single readings can be large; an effect the other way counts as inactive or inconclusive.

N-terminal Xaa-Pro-Lys N-methyltransferase 1 (Homo sapiens), sequence (Q9BV86 whole entry, looked up): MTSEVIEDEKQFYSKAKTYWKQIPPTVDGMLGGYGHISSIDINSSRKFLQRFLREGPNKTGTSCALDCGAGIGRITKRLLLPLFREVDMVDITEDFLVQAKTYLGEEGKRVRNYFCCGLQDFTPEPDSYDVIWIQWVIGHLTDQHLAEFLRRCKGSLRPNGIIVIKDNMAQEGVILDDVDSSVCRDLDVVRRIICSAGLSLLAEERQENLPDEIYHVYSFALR

In the case of `Nc1c2ccccc2nc2ccccc12`, the Potency was 3.69 µM (active) in test [1]; 3.29 µM (active) in [2]; 2.93 µM (active) in test [3]; 2.93 µM (active) in test [4]; 16.5 µM (active) in [5]; 3.29 µM (active) in test [6]. In addition, the Potency in test [7] is 4.65 µM (active); in [8], 7.37 µM (active); in test [9] it was 8.33 µM (active); in [10], 35.5 µM (active).

In the case of `COc1c(C)c2c(c(O)c1C/C=C(\C)CCC(=O)OCCN1CCOCC1)C(=O)OC2`, the Potency in test [1] was 1.65 µM (active); in test [3] it was 1.31 µM (active); in [4], 1.47 µM (active); in test [5] it was 2.33 µM (active); in [14] it was 21.5 µM (active). The Potency entry in test [11], in test [12] and in [13] was “inactive” each time.

Regarding `O=c1[nH]sc2cc(Cl)ccc12`, the Potency in [1] was 10.4 µM (active); in [2] it was 20.8 µM (active); in test [4], 20.8 µM (active); in test [11] it was 20.8 µM (active); in test [5] it was 1.85 µM (active); in test [8], 6.57 µM (active). For the same compound, the Potency entry in test [12], in test [9] and in test [10] was “inactive” in each case.

On to `Cc1cc(OCCOCC[N+](C)(C)Cc2ccccc2)ccc1C(C)(C)CC(C)(C)C`, for which the Potency was 9.27 µM (active) in test [1]; 11.7 µM (active) in test [15]; 14.7 µM (active) in test [2]; 10.4 µM (active) in test [3]; 2.93 µM (active) in [4]; 9.27 µM (active) in [11]. Besides, the Potency in test [12] was 20.8 µM (active); in [5] it was 7.37 µM (active); in test [6], 10.4 µM (active); in test [7], 18.5 µM (active); in test [8] it was 13.1 µM (active); in test [13], 7.37 µM (active). Moreover, in test [9], the Potency is 20.9 µM (active).

For `CCN(CC)CCNC(=O)c1ccc(NS(C)(=O)=O)cc1`, the Potency entry in [16] and in [14] was “inactive” each time.

For the compound `CCC(=O)O[C@]1(C(=O)COC)[C@@H](C)C[C@H]2[C@@H]3CCC4=CC(=O)C=C[C@]4(C)C3(F)[C@@H](O)C[C@@]21C` (some centres undefined), the Potency entry in [15], in test [2], in [3], in test [4], in [12] and in test [6] was “inactive” throughout. The Potency result in [7], in test [8], in test [9] and in test [10] was “inactive” in each case. Moreover, the Potency is 26.1 µM (active) in [11] and 16.5 µM (active) in [5].

The values above are taken from PubChem BioAssay (NCATS).
